This is an account of results in PubChem BioAssay (NCI).

Test [1] in a line: NCI Yeast Anticancer Drug Screen. Data for the rad50 strain (AID 155).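 Note: 0% = growth of vehicle-only cultures of the same strain.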 The note with it: S. cerevisiae rad50 strain growth inhibition; at 50.0 µM; hits give high values. Summed up: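 Relative growth inhibition (compound vs vehicle) was measured in yeast with a defined repair-gene alteration.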
A short description of test [2]: NCI Yeast Anticancer Drug Screen. Data for the mec2-1 strain (AID 157). To be noted: S. cerevisiae mec2-1 strain, at 50.0 µM, hits give high values. The essentials: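 Vehicle-treated cultures served as reference for growth inhibition of compound-exposed mec2-1 yeast.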
Test [3] can be described thus: NCI Yeast Anticancer Drug Screen. Data for the sgs1 mgt1 strain (AID 161).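 Note: 0% = growth of cultures given vehicle only.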 The note with it: S. cerevisiae sgs1 mgt1 strain, at 50.0 µM, hits give high values. The essentials: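 Inhibition of yeast growth, normalised to vehicle-treated controls, is reported for a strain bearing genetic alterations in DNA damage repair.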
Test [4] in a line: NCI Yeast Anticancer Drug Screen. Data for the cln2 rad14 strain (AID 165).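 Note: 0% = growth equal to vehicle treated cultures.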 To be noted: S. cerevisiae cln2 rad14 strain, at 50.0 µM, hits give high values. The essentials:
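Each compound was tested on cln2 rad14 yeast. Inhibition of growth was calculated against vehicle-exposed controls.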

The nature of test [5]: NCI Yeast Anticancer Drug Screen. Data for the bub3 strain (AID 167). The note with it: S. cerevisiae bub3 mutant strain, at 50.0 µM, hits give high values. Summed up:
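Screening used yeast with an engineered genetic alteration affecting cell cycle control. Compound-exposed cultures were compared with vehicle cultures, and reduced growth was taken as inhibition.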

A short description of test [6]: NCI Yeast Anticancer Drug Screen. Data for the mlh1 rad18 strain (AID 175). The note with it: S. cerevisiae mlh1 rad18 strain growth inhibition; at 50.0 µM; hits give high values. The essentials: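 Vehicle-treated cultures served as the reference for growth inhibition in a yeast strain carrying DNA damage repair alterations exposed to each compound.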

Structures are written as SMILES. The panel holds about 79,000 compounds, 15% with a hit somewhere; the sample as a whole holds those more often. A number with no mark means an inactive call. Active and inactive are the calls of the source. Cut-off read from the data, not from the text of the source: active = growth inhibition above about 70%; inactive = the rest.

`CSc1nnc(N(C(C)C)C(C)C)c2nc[nH]c12`: the growth inhibition is 9.65% in test [1]; 11.8% in test [2]; 16.1% in test [3]; 47.5% in test [4]; 14.7% in test [5]; 4.2% in test [6].
Consider `Cc1c(Cl)ccc([N+](=O)[O-])c1Cl`, for which the growth inhibition in test [1] was 10.7%; in test [2], -6.85%; in test [3], -3.35%; in test [4] it was 18.3%; in test [5], 14.8%; in test [6], 29.4%.
Take `Cc1ccc(S(=O)(=O)N/N=C2\CCC3(C)C(=CCC4C3CCC3(C)C(C(C)CCCC(C)C)CCC43)C2(C)C)cc1` (stereo unspecified): the growth inhibition in test [1] was 0.45%; in test [2], -1.2%; in test [3], -11.2%; in test [4] it was 2.75%; in test [5] it was -7.95%; in test [6], -0.1%.
As to `Nc1cc2c(cn1)[nH]c1ccccc12`, the growth inhibition in test [1] was 2.9%; in test [2], -14.8%; in test [3], -13.8%; in test [4] it was -16.4%; in test [5], 5.6%; in test [6], -2.35%.
Turning to `COCCn1nc(-c2ccc(Cl)cc2)c(-c2ccc(Cl)cc2)c(C(C)=O)c1=O`, the growth inhibition in test [1] was 12.2%; in test [2], -5.15%; in test [3] it was 0.9%; in test [4], 9.05%; in test [5] it was -1.7%; in test [6], -7.85%.
For the compound `O=C/C=C/C=C/C=C/c1ccccc1`, the growth inhibition is 32.6% in test [1]; -6.15% in test [2]; 14.4% in test [3]; 13.7% in test [4]; -5.25% in test [5]; 27.6% in test [6].
As to `O=C1NC(=O)N2CCCOC2C1c1ccccc1` (stereo unspecified), the growth inhibition in test [1] is 0.2%; in test [2] it was -5.5%; in test [3] it was 0.4%; in test [4], -10.2%; in test [5], -2.7%; in test [6] it was 22.3%.
For `CCCCCCCCCCCCCCCCCC(=O)N1C(=O)c2ccccc2C1=O`, the growth inhibition is 22.6% in test [1]; 2.35% in test [2]; 6.75% in test [3]; -8.85% in test [4]; -2.65% in test [5]; 29.9% in test [6].
As for `COc1cc(C(=O)NOCc2cccc(C(F)(F)F)c2)cc(OC)c1OC`, the growth inhibition was 39.8% in test [1]; -11.2% in test [2]; 15.9% in test [3]; -14.8% in test [4]; 2.5% in test [5]; 6.25% in test [6].
In the case of `CSC12CC3C(=O)C=C[C@@H](O)[C@@H]3N1C(=O)C1(SC)CC3C(=O)C=C[C@@H](O)[C@@H]3N1C2=O` (stereo partly specified), the growth inhibition in test [1] was 64.3%; in test [2], 78.2% (active); in test [3] it was 85.1% (active); in test [4], 39.8%; in test [5], 72.8% (active); in test [6], 65.2%.
As for `CC(=O)C1=C(C)Cn2c(=O)c3ccccc3c(=O)n2C1`, the growth inhibition in test [1] is -4.7%; in test [2], -18.5%; in test [3], -10.7%; in test [4] it was 10%; in test [5], -15.7%; in test [6], -0.05%.
For `N#Cc1ccc(CCc2ccccc2)cc1`, the growth inhibition in test [1] was 1.2%; in test [2] it was -3.75%; in test [3] it was 18.6%; in test [4], 10.4%; in test [5], 2.95%; in test [6], -2.05%.
With `CNC(=O)SCC(NC(=O)CCC(N)C(=O)O)C(=O)NCC(=O)O` (stereo unspecified), the growth inhibition in test [1] is -7.45%; in test [2], 9.55%; in test [3] it was 27.4%; in test [4] it was 28.4%; in test [5] it was 18.4%; in test [6] it was 36.3%.
Regarding `CC(C)n1cnc2c(=O)[nH]c(=O)[nH]c21`, the growth inhibition was -9.55% in test [1]; -4.55% in test [2]; 9.25% in test [3]; -39.8% in test [4]; -5.2% in test [5]; 2.9% in test [6].
Take `FCCN(CCF)Cc1ccc2c(c1)OCO2`: the growth inhibition is -4.8% in test [1]; -12.3% in test [2]; 2.05% in test [3]; -63.1% in test [4]; -3.1% in test [5]; -7.4% in test [6].
On to `O=C1C2Nc3ccccc3N=C2OC1c1ccc(Cl)c(Cl)c1` (stereo unspecified), for which the growth inhibition in test [1] was 10.1%; in test [2], -5.35%; in test [3], 15.7%; in test [4], 7%; in test [5], -4.8%; in test [6], 24.6%.
On to `CCCCCCCCCCCCOP(=O)(O)OP(=O)(O)OCC1OC(n2cc(C)c(=O)[nH]c2=O)CC1O` (stereo unspecified), for which the growth inhibition in test [1] was 35.4%; in test [2], 13.9%; in test [3], 47%; in test [4], 14.7%; in test [5], 14.4%; in test [6], 7.55%.
As for `c1ccc(C2=Nc3ccccc3C(c3ccccc3)=Nc3ccccc32)cc1`, the growth inhibition in test [1] is 1.05%; in test [2], 3.7%; in test [3], -8.95%; in test [4], -18.5%; in test [5], -1.8%; in test [6], 2.05%.
With `C=C(C)COC(OCC(=C)C)C(C)C`, the growth inhibition in test [1] was 26.4%; in test [2] it was 3.05%; in test [3], 3.45%; in test [4] it was 9.35%; in test [5], 22.2%; in test [6], 12.2%.
As to `CNc1ncnc2c1c(C(N)=S)cn2C1OC(CO)C(O)C1O` (stereo unspecified), the growth inhibition in test [1] is 0.1%; in test [2], -22.7%; in test [3] it was -13.7%; in test [4], 2.2%; in test [5], 0.95%; in test [6], 12.5%.
For the compound `COc1cc2c(cc1OC)C(=O)/C(=C/c1ccc([N+](=O)[O-])cc1)CC2`, the growth inhibition in test [1] was -50.2%; in test [2] it was -56.5%; in test [3] it was -11.9%; in test [4], -38.2%; in test [5], -28%; in test [6], -33.9%.
